Assay outcomes as filed in PubChem BioAssay.
Sampled rows, rich in hits. Any-hit rate of the full collection: about 2.5%.
Pol kappa inh: qHTS for Inhibitors of Polymerase Kappa. DNA polymerase kappa (Homo sapiens), Q9UBT6. purified Pol kappa, fluorescent DNA synthesis assay, 10 min. Potency, µM (doses to about 107 µM), without a hit: at the highest dose activity, negative = inhibition, usual class: inhibitors. hit rate 0.53% among 400,000; further: on the % scale 0 is the no-effect control and ±100 the full control effect
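Readout: fluorescence, taken kinetically at 0 and 10 min. Conditions: 10 nM Pol kappa, 15 min RT compound preincubation, 50 nM substrate final. Controls: enzyme-free buffer wells.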
Pol eta inh: qHTS for Inhibitors of Polymerase Eta. recombinant Pol eta, fluorescent DNA replication assay. DNA polymerase eta (Homo sapiens), Q9Y253. hit rate 1.2% among 390,000. Potency, µM (top dose mostly 114 µM), for inactives: at the highest dose activity change, negative = inhibition, most hits filed as inhibitors. AID 588591, 2011; further: on the % scale 0 is the no-effect control and ±100 the full control effect
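Pol eta (10 nM) was preincubated with compounds for 15 min at room temperature, after which fluorescent replication substrate (50 nM final) was added to start the reaction. Fluorescence was read kinetically at 0 and 10 min.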
L3MBTL1 inh: qHTS Assay for the Inhibitors of L3MBTL1. Lethal(3)malignant brain tumor-like protein 1 (Homo sapiens), Q9Y468. AID 485360, 2010. AlphaScreen L3MBTL1–H3K9me1 peptide binding. hit rate 0.66% among 230,000. Potency, µM (highest dose often 57.1 µM), without a hit: at the top dose activity, negative = inhibition, hits mostly inhibitors; further: on the % scale 0 is the no-effect control and ±100 the full control effect; nearly all actives have a fitted effect of over 60% in size
Target sequence (Q9Y468 whole entry, looked up): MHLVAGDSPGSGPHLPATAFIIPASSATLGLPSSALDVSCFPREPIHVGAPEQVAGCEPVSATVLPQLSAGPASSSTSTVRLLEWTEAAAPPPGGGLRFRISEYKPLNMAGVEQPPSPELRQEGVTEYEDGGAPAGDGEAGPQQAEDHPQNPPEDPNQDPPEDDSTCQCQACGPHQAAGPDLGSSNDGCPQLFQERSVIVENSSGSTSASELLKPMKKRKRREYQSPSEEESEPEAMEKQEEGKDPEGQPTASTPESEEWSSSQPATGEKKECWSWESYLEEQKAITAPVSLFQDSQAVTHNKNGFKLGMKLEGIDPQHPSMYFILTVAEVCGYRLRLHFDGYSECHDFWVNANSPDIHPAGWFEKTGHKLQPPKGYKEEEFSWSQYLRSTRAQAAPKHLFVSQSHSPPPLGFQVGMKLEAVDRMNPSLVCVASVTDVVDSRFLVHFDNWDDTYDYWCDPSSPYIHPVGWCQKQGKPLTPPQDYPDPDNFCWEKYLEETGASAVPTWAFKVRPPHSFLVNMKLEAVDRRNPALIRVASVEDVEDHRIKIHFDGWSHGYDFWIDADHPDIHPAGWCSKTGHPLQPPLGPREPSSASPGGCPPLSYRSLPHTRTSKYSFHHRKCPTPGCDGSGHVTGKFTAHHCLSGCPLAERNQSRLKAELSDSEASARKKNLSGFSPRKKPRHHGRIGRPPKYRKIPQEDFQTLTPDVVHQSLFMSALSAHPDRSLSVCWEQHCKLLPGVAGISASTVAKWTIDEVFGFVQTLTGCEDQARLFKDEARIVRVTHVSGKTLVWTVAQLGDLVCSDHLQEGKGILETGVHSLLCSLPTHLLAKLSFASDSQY
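AlphaScreen assay: L3MBTL1 (50 nM final) was preincubated 30 min at room temperature with biotinylated H3(1-15)K9me1 peptide (75 nM final), then 30 min with library compounds; streptavidin donor and nickel chelate acceptor beads (10 ug/mL final) added, 30 min dark.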
POLB inh: qHTS Assay for Inhibitors of DNA Polymerase Beta. Pol beta primer extension/strand displacement, fluorescence kinetic. hit rate 1.3% among 340,000. Potency, µM (top dose mostly 114 µM), for inactives: at the highest dose activity change, negative = inhibition, actives largely listed as inhibitors. AID 485314, 2010; further: on the % scale 0 is the no-effect control and ±100 the full control effect
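Curves were derived by four-parameter Hill fits of normalized qHTS data. The kinetic fluorescent primer-extension read was taken at 0 and 10 min after 50 nM substrate, following a 15 min room-temperature preincubation of 10 nM enzyme with compounds.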
Pol iota inh: qHTS for Inhibitors of Polymerase Iota | Pol iota fluorescent replication assay, 10 min | Potency, µM (titrated, usually from 115 µM), for the others: at the highest dose activity, negative = inhibition, usual class: inhibitors | hit rate 1% among 390,000 | AID 588590, 2011
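Pol iota at 10 nM preincubated 15 min with compounds at room temperature; reaction started with fluorescent substrate, 50 nM final. Fluorescence read kinetically at 0 and 10 min; buffer-only wells as negative control.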
WRN inhibitor: qHTS for Inhibitors of WRN Helicase | Bifunctional 3'-5' exonuclease/ATP-dependent helicase WRN (Homo sapiens), Q14191 | WRN helicase unwinding, fluorescent forked duplex, kinetic | Potency, µM (titrated, usually from 114 µM), for inactives: at the top dose activity change, negative = inhibition, actives largely listed as inhibitors | hit rate 0.46% among 360,000 | AID 651768, 2012; further: on the % scale 0 is the no-effect control and ±100 the full control effect; nearly all actives have a fitted effect of over 55% in size
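Primary qHTS, 1536-well format. 20 nM WRN + compound, 15 min RT; start with 100 nM forked fluorophore/quencher duplex, 2 mM ATP (final); kinetic read ex 525/em 598 nm.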
The depositor's hits bear a star; ! = not confirmed by another sample; [ ] = dose if it differs, or a comment. The call rests on the fitted dose curve; in most records, active means well fitted curve in the direction sought with a large enough effect; inconclusive means small, poorly fitted or top-dose-only effect, or another doubt; inactive means no such curve, though single readings can be large; an effect the other way counts as inactive or inconclusive. Potency means the concentration at half of the fitted maximal effect.

`CC(=O)N1C(C)(C)CC(=NOS(=O)(=O)c2ccccc2)CC1(C)C` gave Pol kappa inh 11.0%, Pol eta inh 1.2%, L3MBTL1 inh 3.0%, POLB inh 21.1%, Pol iota inh -3.8% and WRN inhibitor -12.2%.
Screening O=C(Cc1ccc(S(=O)(=O)N2CCCC2)s1)Nc1nc2c(s1)CCCC2 returned Pol kappa inh -26.6%, Pol eta inh 17.8µM*, L3MBTL1 inh -24.9%, POLB inh inconclusive, Pol iota inh inconclusive and WRN inhibitor -21.8%.
For O=C(NCCCc1ccccc1)c1cc([N+](=O)[O-])ccc1Cl the results were Pol kappa inh 9.9%, Pol eta inh -15.8%, L3MBTL1 inh 1.2%, POLB inh -2.4%, Pol iota inh -1.6% and WRN inhibitor 1.1%.
For CCOC1=C/C(=C/c2c(N)n3nc(CC(=O)N4CCCC4)sc3nc2=O)C=CC1=O the results were Pol kappa inh -41.1%, Pol eta inh inconclusive, POLB inh -28.1%, Pol iota inh inconclusive and WRN inhibitor -10.8%.
CCCCOc1ccc(N(CC(=O)NC2CCCCC2)C(=O)c2snc(C(N)=O)c2N)cc1 was read as Pol kappa inh 0.5%, Pol eta inh -4.3%, POLB inh 7.8%, Pol iota inh 168.7% and WRN inhibitor 12.6%.
For COc1ccc(NC(=O)C2CCCO2)cc1 (stereo not drawn) the results were Pol kappa inh 0.4%, Pol eta inh -4.2%, L3MBTL1 inh 1.7%, POLB inh -0.4%, Pol iota inh 18.4% and WRN inhibitor -17.7%.
For Cc1nn(-c2ccc(F)cc2)c(Cl)c1/C=N/NC(=O)c1cccs1 the results were Pol kappa inh -11.6%, Pol eta inh inconclusive, L3MBTL1 inh 9.8%, POLB inh -12.4%, Pol iota inh 1.9% and WRN inhibitor -12.9%.
Cc1c(CCC(=O)O)c(=O)oc2cc(OCc3ccccc3Br)ccc12 was read as Pol kappa inh -19.0%, Pol eta inh -14.1%, POLB inh 50.1µM*, Pol iota inh -25.0% and WRN inhibitor inconclusive.
`O=C(CCCN1C(=O)/C(=C/c2cccs2)SC1=S)Nc1ccccn1` gave Pol kappa inh -1.5%, Pol eta inh -18.7%, L3MBTL1 inh 35.5µM*, POLB inh -25.2%, Pol iota inh -12.6% and WRN inhibitor 3.0%.
`CN=c1scc(-c2ccc([N+](=O)[O-])cc2)n1/N=C/c1ccco1` gave Pol kappa inh -3.3%, Pol eta inh -20.2%, POLB inh 7.4%, Pol iota inh 99.1% and WRN inhibitor -26.9%.
`O=C1Cc2cc(S(=O)(=O)N3CCCCC3)ccc2N1` gave Pol kappa inh -5.9%, Pol eta inh -17.2%, POLB inh 4.7%, Pol iota inh 23.8% and WRN inhibitor 4.5%.
For Cc1cc(C)cc(NC(=O)Cn2nnc(C(=O)NCc3ccc4c(c3)OCO4)c2N)c1 the results were Pol kappa inh inconclusive, Pol eta inh inconclusive, POLB inh inconclusive, Pol iota inh inconclusive and WRN inhibitor -24.9%.
For CC[C@H](C)/C=C(C)/C=C/C(=O)Cc1cc(O)c(C)c(O)c1C=O the results were Pol kappa inh -39.6%, Pol eta inh 50.1µM*, POLB inh inconclusive, Pol iota inh inconclusive and WRN inhibitor -6.1%[11.6 µM].
`Fc1ccc(-c2ccnc3nc(N4CCOCC4)nn23)cc1` gave Pol kappa inh -0.3%, Pol eta inh -11.5%, L3MBTL1 inh 4.4%, POLB inh 0.0%, Pol iota inh 28.6% and WRN inhibitor 0.3%.
O=C(NNS(=O)(=O)c1ccc(Br)cc1)c1csnn1 was read as Pol kappa inh -14.3%, Pol eta inh 2.1%, L3MBTL1 inh 8.0%, POLB inh 1.9%, Pol iota inh 13.1% and WRN inhibitor -12.9%.
`COC1=C(Nc2ccccc2)C(=O)c2ccccc2C1=O` gave Pol kappa inh -10.2%, Pol eta inh -23.0%, L3MBTL1 inh 31.6µM*, POLB inh inconclusive, Pol iota inh 17.8µM* and WRN inhibitor -3.5%.
CCOCCCNC(=O)C(c1ccc(OC)cc1)N(Cc1ccc2c(c1)OCO2)C(=O)c1ccc(NC(C)=O)cc1 (stereo not drawn) was read as Pol kappa inh -8.3%, Pol eta inh -9.7%, POLB inh 46.3% and Pol iota inh -14.9%.
For Cc1ccc(C(=O)Nc2ccc(S(=O)(=O)O)c3cc(S(=O)(=O)O)cc(S(=O)(=O)O)c23)cc1NC(=O)c1cccc(NC(=O)Nc2cccc(C(=O)Nc3cc(C(=O)Nc4ccc(S(=O)(=O)O)c5cc(S(=O)(=O)O)cc(S(=O)(=O)O)c45)ccc3C)c2)c1 the results were Pol kappa inh 0.0316µM*!, Pol eta inh 0.224µM*, POLB inh 0.891µM* and Pol iota inh 1.41µM*.
NS(=O)(=O)c1ccc(CCNC(=O)Cn2c(=O)c3cccn3c3ccc(F)cc32)cc1 was read as Pol kappa inh -13.4%, Pol eta inh 6.1%, POLB inh 44.7µM* and Pol iota inh -8.2%.
Screening COc1ccc(C2(CNC(=O)c3cccs3)CCOCC2)cc1 returned Pol kappa inh 15.2%, Pol eta inh -1.0%, L3MBTL1 inh 2.2%, POLB inh -2.1%, Pol iota inh 31.6% and WRN inhibitor 18.2%.
`Cc1ccc(-c2cn(CCN)c(-c3ccncc3)n2)cc1` gave Pol kappa inh -17.3%, Pol eta inh -1.1%, L3MBTL1 inh -0.2%, Pol iota inh 31.6µM* and WRN inhibitor -2.9%[11.6 µM].
For COCc1cc(C)nc(SCC(=O)Oc2ccccc2)c1C#N the results were Pol kappa inh 2.2%, Pol eta inh -1.6%, L3MBTL1 inh 69.5%, POLB inh 2.3%, Pol iota inh 158.8% and WRN inhibitor 0.3%.
`COc1cc(/C=C2\C(=N)N3N=C(S(C)(=O)=O)SC3=NC2=O)ccc1OCCOc1ccccc1C` gave Pol kappa inh -16.6%, Pol eta inh 50.1µM*, POLB inh 50.1µM*, Pol iota inh 48.5% and WRN inhibitor 50.1µM*.
For CCc1cccc(C)c1NC(=O)c1ccc2c(c1)CCN2S(=O)(=O)CC the results were Pol kappa inh -1.7%, Pol eta inh 3.9%, POLB inh 10.8% and Pol iota inh -1.1%.
Screening COc1ccccc1NS(=O)(=O)c1cc(NC(=O)CNC(=O)c2ccc(C)s2)ccc1Cl returned Pol kappa inh -27.8%, Pol eta inh inconclusive, L3MBTL1 inh -12.6%, POLB inh 18.7%, Pol iota inh 79.4µM* and WRN inhibitor 56.2µM*.
For CC(=O)Nc1ccc2c(c1)Cc1ccc(Cl)cc1-2 the results were Pol kappa inh -10.6%, Pol eta inh -21.1%, Pol iota inh 79.4µM* and WRN inhibitor -2.0%[11.6 µM].
`COc1cccc(N2CCN(C(=O)NC3CCCCC3)CC2)c1` gave Pol kappa inh -5.1%, Pol eta inh -2.9%, L3MBTL1 inh -6.2%[11.4 µM], POLB inh 0.1%, Pol iota inh 18.5% and WRN inhibitor 8.4%.
